Reference: ChEMBL document CHEMBL2218924, “A broad activity screen in support of a chemogenomic map for kinase signalling research and drug discovery” (Biochem J, 2013)

What was measured:
[1] = target: T1, Ephrin type-A receptor 3 (Homo sapiens) (UniProt P29320); settings: at 10 µM
T1 sequence (whole entry): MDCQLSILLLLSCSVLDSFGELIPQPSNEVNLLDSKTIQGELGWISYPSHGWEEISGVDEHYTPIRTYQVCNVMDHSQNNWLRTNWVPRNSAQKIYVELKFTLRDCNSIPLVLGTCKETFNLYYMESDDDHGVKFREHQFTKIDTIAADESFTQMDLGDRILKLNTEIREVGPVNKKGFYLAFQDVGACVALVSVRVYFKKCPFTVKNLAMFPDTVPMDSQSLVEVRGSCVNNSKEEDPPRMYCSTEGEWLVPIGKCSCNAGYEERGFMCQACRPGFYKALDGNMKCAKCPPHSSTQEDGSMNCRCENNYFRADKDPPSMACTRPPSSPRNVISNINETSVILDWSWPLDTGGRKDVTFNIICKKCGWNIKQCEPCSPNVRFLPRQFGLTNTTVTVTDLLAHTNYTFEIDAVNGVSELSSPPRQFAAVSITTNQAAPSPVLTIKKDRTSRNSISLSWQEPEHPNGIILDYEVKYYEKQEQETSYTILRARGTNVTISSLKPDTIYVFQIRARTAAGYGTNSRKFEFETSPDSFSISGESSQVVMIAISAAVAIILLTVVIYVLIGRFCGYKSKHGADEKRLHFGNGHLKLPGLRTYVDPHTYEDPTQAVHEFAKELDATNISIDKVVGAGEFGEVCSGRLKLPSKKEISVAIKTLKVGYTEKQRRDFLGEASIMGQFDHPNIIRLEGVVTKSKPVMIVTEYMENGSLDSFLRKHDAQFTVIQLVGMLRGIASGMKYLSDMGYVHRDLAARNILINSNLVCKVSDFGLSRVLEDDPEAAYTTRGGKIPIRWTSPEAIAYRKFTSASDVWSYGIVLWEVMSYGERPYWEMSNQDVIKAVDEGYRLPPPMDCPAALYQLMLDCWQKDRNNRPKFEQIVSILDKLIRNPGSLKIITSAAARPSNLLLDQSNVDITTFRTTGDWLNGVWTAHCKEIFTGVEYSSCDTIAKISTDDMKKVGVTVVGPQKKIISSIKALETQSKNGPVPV

[2] = target: Ephrin type-A receptor 7 (Homo sapiens) (UniProt Q15375); settings: at 1 µM
Chain of Ephrin type-A receptor 7 (Homo sapiens) (Q15375 28-998 limits assumed): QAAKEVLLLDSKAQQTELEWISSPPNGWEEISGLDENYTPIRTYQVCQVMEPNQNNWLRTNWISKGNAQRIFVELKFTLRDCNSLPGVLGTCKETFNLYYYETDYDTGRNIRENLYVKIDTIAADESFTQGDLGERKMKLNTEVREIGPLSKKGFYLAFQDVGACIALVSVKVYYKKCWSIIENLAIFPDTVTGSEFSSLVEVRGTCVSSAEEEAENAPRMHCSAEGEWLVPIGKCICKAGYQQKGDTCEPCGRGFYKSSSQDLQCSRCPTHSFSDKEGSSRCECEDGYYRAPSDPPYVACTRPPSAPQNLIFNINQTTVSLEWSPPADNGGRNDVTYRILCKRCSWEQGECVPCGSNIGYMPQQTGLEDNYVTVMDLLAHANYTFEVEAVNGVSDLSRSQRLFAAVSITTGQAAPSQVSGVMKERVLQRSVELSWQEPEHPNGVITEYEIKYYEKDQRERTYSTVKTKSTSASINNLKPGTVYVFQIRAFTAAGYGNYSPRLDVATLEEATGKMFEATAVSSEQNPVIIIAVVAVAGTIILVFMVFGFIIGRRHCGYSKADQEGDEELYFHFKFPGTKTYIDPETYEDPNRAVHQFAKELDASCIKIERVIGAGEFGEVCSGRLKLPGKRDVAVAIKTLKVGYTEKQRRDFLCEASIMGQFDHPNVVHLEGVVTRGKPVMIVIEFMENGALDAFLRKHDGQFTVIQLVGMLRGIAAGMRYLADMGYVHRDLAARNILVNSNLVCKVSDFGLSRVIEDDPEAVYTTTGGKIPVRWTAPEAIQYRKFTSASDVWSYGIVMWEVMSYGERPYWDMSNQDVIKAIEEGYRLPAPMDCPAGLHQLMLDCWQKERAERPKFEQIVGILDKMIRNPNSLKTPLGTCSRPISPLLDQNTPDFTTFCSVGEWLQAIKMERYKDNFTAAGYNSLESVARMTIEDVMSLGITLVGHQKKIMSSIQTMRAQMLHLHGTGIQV

[3] = target: Ephrin type-A receptor 7 (Homo sapiens) (UniProt Q15375); settings: at 10 µM
[4] = target: T2, Ephrin type-B receptor 1 (Homo sapiens) (UniProt P54762); settings: at 1 µM
T2 sequence (whole entry): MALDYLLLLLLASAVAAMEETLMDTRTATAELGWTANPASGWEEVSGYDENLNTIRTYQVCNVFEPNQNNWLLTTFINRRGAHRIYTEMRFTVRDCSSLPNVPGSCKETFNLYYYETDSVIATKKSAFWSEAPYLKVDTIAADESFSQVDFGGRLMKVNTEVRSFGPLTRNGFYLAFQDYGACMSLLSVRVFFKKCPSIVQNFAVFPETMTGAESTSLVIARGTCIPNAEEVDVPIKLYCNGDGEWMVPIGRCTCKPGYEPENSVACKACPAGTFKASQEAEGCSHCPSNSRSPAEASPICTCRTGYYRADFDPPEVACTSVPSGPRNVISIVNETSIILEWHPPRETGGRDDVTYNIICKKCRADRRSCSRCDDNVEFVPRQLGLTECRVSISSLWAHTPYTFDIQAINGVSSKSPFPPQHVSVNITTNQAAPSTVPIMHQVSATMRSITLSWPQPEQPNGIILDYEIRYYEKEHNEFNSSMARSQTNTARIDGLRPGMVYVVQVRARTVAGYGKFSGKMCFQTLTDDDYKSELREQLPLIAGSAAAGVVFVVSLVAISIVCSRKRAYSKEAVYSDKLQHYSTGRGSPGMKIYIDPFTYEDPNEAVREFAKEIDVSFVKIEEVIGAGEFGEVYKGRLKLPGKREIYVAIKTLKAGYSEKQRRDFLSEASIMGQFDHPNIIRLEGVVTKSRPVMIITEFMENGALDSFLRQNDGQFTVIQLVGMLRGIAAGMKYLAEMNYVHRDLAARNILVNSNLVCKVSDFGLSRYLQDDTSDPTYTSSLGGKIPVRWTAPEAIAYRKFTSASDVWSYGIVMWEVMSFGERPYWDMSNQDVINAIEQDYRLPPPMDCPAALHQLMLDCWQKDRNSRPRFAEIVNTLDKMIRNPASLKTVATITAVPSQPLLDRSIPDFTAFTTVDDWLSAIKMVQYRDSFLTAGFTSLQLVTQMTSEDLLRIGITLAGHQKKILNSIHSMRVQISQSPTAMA

[5] = target: T2, Ephrin type-B receptor 1 (Homo sapiens); settings: at 10 µM
[6] = target: T3, Ephrin type-B receptor 2 (Homo sapiens) (UniProt P29323); settings: at 1 µM
T3 sequence (whole entry): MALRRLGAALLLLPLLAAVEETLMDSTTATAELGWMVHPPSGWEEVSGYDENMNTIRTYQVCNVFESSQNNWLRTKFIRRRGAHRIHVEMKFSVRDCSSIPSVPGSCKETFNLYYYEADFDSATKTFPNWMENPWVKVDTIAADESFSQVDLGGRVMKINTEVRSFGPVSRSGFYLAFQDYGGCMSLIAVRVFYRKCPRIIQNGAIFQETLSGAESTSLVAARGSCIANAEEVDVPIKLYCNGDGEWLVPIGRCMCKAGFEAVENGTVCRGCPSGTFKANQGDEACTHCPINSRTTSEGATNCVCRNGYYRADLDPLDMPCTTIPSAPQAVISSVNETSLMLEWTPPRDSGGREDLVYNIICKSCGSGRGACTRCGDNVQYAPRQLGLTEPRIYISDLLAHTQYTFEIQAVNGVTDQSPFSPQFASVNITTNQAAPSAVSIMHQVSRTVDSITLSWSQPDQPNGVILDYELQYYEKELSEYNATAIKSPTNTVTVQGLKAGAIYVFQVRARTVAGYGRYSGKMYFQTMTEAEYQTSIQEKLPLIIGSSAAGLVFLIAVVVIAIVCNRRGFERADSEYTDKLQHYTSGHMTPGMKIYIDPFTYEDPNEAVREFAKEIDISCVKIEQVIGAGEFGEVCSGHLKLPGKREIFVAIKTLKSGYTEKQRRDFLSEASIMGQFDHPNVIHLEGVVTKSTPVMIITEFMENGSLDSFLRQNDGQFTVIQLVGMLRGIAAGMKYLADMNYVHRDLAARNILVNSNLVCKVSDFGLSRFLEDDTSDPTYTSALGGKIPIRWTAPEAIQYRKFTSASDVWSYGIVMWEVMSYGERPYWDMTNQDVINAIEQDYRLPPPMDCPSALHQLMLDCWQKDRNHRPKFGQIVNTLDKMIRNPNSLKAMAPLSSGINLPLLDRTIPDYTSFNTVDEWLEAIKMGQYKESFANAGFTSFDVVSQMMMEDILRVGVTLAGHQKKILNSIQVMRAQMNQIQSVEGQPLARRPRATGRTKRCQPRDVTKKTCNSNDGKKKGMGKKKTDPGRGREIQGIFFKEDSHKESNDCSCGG

[7] = target: T3, Ephrin type-B receptor 2 (Homo sapiens); settings: at 10 µM
[8] = target: T4, Ephrin type-B receptor 3 (Homo sapiens) (UniProt P54753); settings: at 1 µM
T4 sequence (whole entry): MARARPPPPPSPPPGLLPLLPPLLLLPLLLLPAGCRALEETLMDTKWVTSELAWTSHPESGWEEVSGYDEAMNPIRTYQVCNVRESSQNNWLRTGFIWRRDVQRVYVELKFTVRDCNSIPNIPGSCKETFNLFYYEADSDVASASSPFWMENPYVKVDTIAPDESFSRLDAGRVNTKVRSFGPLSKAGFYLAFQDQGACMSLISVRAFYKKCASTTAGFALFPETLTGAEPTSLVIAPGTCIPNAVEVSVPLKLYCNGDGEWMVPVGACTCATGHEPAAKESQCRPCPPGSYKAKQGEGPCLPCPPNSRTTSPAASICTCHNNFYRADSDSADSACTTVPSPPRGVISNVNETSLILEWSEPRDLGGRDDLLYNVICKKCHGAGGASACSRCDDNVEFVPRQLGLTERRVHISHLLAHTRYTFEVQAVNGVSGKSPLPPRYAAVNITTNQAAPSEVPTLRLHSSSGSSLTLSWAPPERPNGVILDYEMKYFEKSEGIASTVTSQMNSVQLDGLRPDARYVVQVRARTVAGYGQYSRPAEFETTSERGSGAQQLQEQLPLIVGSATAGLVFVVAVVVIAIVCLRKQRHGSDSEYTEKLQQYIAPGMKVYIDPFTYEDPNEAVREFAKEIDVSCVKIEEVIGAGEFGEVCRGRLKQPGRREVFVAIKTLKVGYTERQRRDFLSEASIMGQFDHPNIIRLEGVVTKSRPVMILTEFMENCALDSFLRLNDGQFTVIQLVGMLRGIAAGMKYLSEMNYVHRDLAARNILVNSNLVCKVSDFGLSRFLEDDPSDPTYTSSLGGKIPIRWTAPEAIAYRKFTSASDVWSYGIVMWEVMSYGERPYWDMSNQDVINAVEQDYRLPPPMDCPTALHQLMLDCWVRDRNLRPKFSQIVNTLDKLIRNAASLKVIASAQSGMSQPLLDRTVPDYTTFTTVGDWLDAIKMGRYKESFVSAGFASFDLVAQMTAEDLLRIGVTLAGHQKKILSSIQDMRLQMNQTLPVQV

[9] = target: T4, Ephrin type-B receptor 3 (Homo sapiens); settings: at 10 µM
[10] = target: T5, Ephrin type-B receptor 4 (Homo sapiens) (UniProt P54760); settings: at 1 µM
T5 sequence (whole entry): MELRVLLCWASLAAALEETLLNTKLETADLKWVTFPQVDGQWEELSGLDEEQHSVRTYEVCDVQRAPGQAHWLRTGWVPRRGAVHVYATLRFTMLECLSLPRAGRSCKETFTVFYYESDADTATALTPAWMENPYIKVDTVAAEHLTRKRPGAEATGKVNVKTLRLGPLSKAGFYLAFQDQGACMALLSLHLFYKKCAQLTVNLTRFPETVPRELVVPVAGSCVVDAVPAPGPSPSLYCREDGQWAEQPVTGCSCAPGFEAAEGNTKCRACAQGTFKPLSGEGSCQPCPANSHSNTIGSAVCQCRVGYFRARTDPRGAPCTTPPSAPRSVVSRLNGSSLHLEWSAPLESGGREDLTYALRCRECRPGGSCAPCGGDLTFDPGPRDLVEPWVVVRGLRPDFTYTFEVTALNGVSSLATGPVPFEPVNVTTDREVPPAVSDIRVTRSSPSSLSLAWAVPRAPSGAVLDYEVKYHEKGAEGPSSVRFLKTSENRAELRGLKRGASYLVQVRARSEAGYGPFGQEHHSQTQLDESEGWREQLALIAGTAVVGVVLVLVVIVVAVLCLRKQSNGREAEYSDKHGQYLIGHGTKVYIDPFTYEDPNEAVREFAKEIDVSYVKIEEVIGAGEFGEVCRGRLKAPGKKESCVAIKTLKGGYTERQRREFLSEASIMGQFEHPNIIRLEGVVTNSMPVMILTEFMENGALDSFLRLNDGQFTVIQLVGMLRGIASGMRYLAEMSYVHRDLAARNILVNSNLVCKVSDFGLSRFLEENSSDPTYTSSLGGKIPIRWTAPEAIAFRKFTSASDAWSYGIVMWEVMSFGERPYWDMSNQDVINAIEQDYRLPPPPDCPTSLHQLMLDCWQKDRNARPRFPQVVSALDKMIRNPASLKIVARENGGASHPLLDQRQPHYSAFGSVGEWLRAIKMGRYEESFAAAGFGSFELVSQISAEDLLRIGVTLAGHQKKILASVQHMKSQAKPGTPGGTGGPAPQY

[11] = target: T5, Ephrin type-B receptor 4 (Homo sapiens); settings: at 10 µM
[12] = target: Receptor tyrosine-protein kinase erbB-4 (Homo sapiens) (UniProt Q15303); settings: at 1 µM
Chain of Receptor tyrosine-protein kinase erbB-4 (Homo sapiens) (Q15303 whole entry): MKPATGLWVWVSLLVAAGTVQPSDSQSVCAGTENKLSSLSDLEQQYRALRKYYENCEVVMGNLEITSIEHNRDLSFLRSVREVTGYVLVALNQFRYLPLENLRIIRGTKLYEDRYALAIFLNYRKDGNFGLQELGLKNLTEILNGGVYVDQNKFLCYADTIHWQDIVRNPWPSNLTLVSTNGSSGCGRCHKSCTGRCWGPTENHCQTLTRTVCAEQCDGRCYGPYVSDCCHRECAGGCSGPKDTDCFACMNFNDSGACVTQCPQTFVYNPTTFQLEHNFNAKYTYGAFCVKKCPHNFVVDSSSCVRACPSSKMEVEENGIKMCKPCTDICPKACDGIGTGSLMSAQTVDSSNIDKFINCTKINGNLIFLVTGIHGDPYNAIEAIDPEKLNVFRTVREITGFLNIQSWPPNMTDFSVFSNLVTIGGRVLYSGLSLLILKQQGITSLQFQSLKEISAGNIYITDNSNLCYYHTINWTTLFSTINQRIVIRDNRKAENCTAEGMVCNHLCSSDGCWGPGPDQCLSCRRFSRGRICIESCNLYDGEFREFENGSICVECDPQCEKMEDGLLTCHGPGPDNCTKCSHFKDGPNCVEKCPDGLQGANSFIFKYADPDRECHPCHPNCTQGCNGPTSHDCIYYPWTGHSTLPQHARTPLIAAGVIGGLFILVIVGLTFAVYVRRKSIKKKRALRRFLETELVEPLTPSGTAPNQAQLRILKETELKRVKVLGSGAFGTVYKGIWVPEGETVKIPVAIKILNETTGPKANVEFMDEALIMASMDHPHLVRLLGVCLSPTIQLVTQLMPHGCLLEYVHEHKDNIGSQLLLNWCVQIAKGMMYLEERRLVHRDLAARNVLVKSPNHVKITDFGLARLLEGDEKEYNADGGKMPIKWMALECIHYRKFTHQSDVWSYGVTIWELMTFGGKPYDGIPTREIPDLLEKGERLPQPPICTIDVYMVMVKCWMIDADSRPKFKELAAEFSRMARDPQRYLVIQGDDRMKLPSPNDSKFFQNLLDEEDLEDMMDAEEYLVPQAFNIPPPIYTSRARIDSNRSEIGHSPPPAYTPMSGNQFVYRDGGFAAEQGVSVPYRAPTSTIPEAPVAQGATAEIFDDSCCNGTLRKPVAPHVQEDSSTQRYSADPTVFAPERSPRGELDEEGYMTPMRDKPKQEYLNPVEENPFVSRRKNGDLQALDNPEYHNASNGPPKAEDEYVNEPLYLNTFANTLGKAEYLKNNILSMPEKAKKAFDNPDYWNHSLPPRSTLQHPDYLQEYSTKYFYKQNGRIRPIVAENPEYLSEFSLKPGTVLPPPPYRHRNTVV

[13] = target: Receptor tyrosine-protein kinase erbB-4 (Homo sapiens) (UniProt Q15303); settings: at 10 µM
[14] = target: Focal adhesion kinase 1 (Homo sapiens) (UniProt Q05397); settings: at 1 µM
Chain of Focal adhesion kinase 1 (Homo sapiens) (Q05397 2-1052 limits assumed): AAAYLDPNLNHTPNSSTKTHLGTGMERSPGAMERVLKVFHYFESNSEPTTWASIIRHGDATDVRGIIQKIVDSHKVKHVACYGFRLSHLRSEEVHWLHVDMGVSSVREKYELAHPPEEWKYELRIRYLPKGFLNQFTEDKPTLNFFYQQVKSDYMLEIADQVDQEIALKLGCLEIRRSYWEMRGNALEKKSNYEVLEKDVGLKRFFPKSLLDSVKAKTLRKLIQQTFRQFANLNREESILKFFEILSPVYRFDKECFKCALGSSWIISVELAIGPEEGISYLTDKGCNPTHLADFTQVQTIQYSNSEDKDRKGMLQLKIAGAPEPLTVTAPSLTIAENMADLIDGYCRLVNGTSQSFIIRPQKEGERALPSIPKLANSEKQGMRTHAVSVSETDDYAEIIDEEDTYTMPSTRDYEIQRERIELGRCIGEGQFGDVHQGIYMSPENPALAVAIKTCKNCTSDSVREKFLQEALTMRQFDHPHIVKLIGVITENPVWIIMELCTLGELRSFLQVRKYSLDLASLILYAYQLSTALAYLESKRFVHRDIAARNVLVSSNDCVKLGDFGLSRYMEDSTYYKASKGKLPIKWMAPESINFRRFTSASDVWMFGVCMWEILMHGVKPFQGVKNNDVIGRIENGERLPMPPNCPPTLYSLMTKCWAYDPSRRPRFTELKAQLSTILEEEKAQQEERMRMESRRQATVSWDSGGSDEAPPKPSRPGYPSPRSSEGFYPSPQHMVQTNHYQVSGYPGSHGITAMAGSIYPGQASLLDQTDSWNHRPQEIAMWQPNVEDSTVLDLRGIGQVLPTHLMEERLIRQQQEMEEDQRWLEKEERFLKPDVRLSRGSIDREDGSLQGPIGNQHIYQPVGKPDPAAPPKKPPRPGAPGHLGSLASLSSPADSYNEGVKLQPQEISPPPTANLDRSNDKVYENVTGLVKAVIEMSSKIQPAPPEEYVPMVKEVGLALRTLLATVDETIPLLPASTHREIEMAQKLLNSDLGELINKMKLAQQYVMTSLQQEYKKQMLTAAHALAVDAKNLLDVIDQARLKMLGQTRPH

[15] = target: Ephrin type-A receptor 5 (Homo sapiens) (UniProt P54756); settings: at 1 µM
Chain of Ephrin type-A receptor 5 (Homo sapiens) (P54756 whole entry): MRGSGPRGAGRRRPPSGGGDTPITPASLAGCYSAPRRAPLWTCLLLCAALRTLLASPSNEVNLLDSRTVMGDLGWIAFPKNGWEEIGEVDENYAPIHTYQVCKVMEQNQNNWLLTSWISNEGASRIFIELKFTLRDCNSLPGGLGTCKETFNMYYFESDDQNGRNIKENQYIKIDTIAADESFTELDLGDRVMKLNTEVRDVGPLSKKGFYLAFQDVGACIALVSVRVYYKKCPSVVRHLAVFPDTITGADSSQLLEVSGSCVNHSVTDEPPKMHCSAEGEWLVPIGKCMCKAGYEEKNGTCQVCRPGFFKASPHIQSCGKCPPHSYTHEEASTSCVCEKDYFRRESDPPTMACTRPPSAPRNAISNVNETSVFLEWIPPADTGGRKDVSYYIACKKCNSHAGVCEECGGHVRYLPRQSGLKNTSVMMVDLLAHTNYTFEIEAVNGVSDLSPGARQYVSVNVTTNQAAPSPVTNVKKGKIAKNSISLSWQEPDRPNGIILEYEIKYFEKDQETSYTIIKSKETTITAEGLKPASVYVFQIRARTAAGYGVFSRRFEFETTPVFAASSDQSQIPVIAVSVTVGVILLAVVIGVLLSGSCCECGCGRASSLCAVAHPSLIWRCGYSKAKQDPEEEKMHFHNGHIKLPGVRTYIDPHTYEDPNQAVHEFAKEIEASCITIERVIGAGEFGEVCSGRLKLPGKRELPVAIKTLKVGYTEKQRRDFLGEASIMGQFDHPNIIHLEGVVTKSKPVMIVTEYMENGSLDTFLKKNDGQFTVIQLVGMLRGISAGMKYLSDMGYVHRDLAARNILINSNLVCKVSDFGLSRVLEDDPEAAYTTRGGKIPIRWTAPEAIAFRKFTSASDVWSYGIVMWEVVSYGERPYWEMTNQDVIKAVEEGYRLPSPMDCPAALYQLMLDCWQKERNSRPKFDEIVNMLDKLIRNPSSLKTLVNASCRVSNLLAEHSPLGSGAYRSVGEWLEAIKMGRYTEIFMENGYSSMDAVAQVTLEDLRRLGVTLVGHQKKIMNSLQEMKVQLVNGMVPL

[16] = target: Ephrin type-A receptor 5 (Homo sapiens) (UniProt P54756); settings: at 10 µM
[17] = target: T6, Ephrin type-A receptor 8 (Homo sapiens) (UniProt P29322); settings: at 1 µM
T6 sequence (whole entry): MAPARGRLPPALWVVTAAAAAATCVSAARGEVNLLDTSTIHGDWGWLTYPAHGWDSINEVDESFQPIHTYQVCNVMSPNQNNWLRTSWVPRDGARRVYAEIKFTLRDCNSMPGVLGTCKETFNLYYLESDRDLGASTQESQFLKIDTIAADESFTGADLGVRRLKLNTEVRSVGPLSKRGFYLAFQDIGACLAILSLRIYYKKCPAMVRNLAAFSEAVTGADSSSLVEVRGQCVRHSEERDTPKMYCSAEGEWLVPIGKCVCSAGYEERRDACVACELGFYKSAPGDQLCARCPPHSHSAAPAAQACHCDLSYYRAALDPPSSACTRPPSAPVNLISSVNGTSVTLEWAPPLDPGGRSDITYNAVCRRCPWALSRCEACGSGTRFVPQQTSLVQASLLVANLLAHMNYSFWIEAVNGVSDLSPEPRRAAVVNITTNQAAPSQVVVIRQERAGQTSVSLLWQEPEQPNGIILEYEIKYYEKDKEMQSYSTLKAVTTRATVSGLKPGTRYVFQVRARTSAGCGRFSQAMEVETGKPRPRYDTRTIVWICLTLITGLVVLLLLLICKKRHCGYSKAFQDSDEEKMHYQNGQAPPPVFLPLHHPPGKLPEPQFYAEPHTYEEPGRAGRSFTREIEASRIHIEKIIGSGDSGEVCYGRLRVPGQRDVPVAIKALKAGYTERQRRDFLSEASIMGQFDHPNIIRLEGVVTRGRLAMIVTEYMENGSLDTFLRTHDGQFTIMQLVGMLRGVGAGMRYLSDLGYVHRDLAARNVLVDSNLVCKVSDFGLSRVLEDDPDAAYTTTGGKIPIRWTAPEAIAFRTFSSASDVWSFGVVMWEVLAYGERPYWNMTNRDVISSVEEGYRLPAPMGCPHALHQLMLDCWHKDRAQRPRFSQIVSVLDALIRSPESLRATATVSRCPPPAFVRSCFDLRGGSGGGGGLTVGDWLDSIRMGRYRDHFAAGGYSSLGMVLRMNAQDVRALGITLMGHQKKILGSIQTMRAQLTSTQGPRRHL

[18] = target: T6, Ephrin type-A receptor 8 (Homo sapiens); settings: at 10 µM

COc1ccc2c(c[n+](C)c3c4cc5c(cc4ccc23)OCO5)c1OC
residual activity [1]: 92% | residual activity [2]: 94% | residual activity [3]: 79% | residual activity [4]: 89% | residual activity [5]: 91% | residual activity [6]: 121% | residual activity [7]: 121% | residual activity [8]: 126% (inactive) | residual activity [9]: 133% | residual activity [10]: 94% | residual activity [11]: 119% | residual activity [12]: 96% | residual activity [13]: 79% | residual activity [14]: 140%

O=C1NC(=O)c2c1c1c3ccccc3n3c1c1c2c2ccccc2n1C1CCC3O1
residual activity [15]: 94% | residual activity [16]: 92% | residual activity [2]: 100% | residual activity [3]: 100% | residual activity [17]: 96% | residual activity [18]: 94%
